Bioassay records: PubChem, several laboratories
The list is not random: actives were taken first. Their share in the collection is about 5.4%.
A3G deaminase: APOBEC3G (human) deaminase inhibition | Q9HC16 | inhibition, % at 20 µM | recombinant A3G, ssDNA deamination FAM/TAMRA fluorescence | actives 0.28% (n = 330,000);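 active means inhibition of at least 40% at 20 µM, with no more than 30% in the related APOBEC3A deaminase screen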;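 further: plate controls were DMSO wells with A3G for no effect and wells lacking A3G enzyme for full effect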
Target sequence (Q9HC16 whole entry, looked up): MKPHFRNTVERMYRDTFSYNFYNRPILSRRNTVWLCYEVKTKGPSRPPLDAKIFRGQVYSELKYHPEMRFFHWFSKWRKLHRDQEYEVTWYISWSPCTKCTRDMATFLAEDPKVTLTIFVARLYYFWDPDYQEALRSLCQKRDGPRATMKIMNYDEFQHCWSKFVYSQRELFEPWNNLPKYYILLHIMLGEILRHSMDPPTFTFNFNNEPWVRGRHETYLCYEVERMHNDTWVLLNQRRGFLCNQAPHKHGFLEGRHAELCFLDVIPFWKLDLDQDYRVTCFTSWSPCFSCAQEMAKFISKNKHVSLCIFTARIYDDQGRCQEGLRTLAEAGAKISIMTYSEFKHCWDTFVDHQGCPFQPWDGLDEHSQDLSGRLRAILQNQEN
rCAG binder: binds r(CAG) RNA repeats; actives 1.3% (n = 370,000); inhibition, % at 3 µM; r(CAG) RNA repeat, TO-PRO-1 dye displacement fluorescence;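 active means inhibition above the plate cutoff, the mean of all test compounds on that plate plus 3 SD, cut at about 35% in these data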;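 further: 0% = DMSO alone and 100% = 100 µM mitoxantrone as full dye displacement; higher means more dye released from RNA so lower well fluorescence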
ALR inh: blocks human ALR sulfhydryl oxidase activity. purified ALR, DTT oxidation, H2O2 HRP-luminol luminescence. AID 485317. actives 3.8% (n = 290,000). inhibition, % (concentration not given with the values);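 active means mean replicate inhibition above about 79%, with every replicate also reaching it, limit read from the data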
A3A deaminase: human APOBEC3A DNA deaminase inhibition; P31941; recombinant A3A, FAM/TAMRA ssDNA deamination fluorescence; inhibition, % at 20 µM; actives 0.41% (n = 330,000);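 active means at least 40% inhibition at 20 µM here, with at most 30% in a related deaminase screen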;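 further: plate controls were A3A with DMSO for no effect and wells lacking A3A enzyme for full effect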
Target sequence (P31941 whole entry, looked up): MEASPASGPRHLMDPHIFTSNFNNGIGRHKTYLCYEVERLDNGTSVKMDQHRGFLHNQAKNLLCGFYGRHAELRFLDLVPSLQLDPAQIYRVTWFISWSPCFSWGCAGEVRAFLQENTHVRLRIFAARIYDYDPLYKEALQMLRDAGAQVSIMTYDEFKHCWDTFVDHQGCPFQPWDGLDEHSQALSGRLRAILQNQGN
PHOSPHO1 inh: PHOSPHO1 (human) inhibition; actives 1.1% (n = 290,000); Q8TCT1; inhibition, % at 13.3 µM; AID 1565; recombinant PHOSPHO1, absorbance phosphatase assay; in the data active means inhibition above about 60%
aDG glyco up: alpha-DG glycosylation activation. Pro5-aDG cells, alpha-DG glycosylation AlphaScreen (IIH6); 0% Pro5, 100% B10-LARGE cell signal. activation, % at 10 µM. actives 0.22% (n = 360,000);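 active means activation of at least 8% versus controls, or a plate z-score of at least 8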;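 further: Pro5 are CHO cells carrying HIG-tagged alpha-DG that lacks glycosylation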
* hit, by the source's call; x = not tested or not shown.

SMILES	A3G deaminase	rCAG binder	ALR inh	A3A deaminase	PHOSPHO1 inh	aDG glyco up
CC1(C)CC[C@]2(C(=O)n3ccnc3)CC[C@]3(C)[C@H](C(=O)C=C4[C@@]5(C)C=C(C#N)C(=O)C(C)(C)[C@@H]5CC[C@]43C)[C@@H]2C1	x	53*	x	x	x	0
Nc1cc2ccncc2c2ccccc12	-1	0	98*	1	16	1
Cc1c(Br)cnn1C(C)C(=O)N1CCN(c2ccc(F)cc2)CC1 (configuration not stated)	-1	2	94*	-6	x	0
S=c1[nH]nc(CSc2nc3ccccc3s2)n1C1CCCCC1	6	0	-1	-1	96*	1
COCc1[nH]nc2c1C(c1cccc(C(F)(F)F)c1)NC2=O (configuration not stated)	x	1	x	x	x	x
N#Cc1ccccc1OCC(=O)Nc1c(C(=O)C2CC2)oc2ccccc12	-1	3	90*	-2	16	0
CCOc1ccc(N2C(=O)CC(Sc3nc4ccc(OCC)cc4s3)C2=O)cc1 (configuration not stated)	-1	0	-3	-2	x	0
COc1ccc(C(=O)CSc2nnc(-c3cccc(Cl)c3)n2Cc2ccco2)cc1	x	5	x	x	x	x
CCOC(=O)c1nn(-c2ccc(C)cc2)cc1O	-7	-1	7	-5	16	0
Cc1noc(C)c1NC(=O)N(C)C[C@@H]1OCc2cn(nn2)CCCC(=O)N([C@H](C)CO)C[C@H]1C	x	2	x	x	x	0
C#CCN(C)S(=O)(=O)c1ccc(N2CCCC2)cc1Br	x	-2	x	x	x	x
O=C(Nc1ccc(S(=O)(=O)N2CCCc3ccccc32)cc1)C1CCCO1 (configuration not stated)	-6	x	-7	-2	4	0
Cc1ccc(S(=O)(=O)NN=Cc2ccco2)cc1	x	3	x	x	x	0
C/C(=N\NC(=O)OC(C)(C)C)c1cccc([N+](=O)[O-])c1	-4	1	5	2	-1	0
CC(C)C1CC(CCNCc2ccc(N(C)C)cc2)(c2ccccc2)CCO1 (configuration not stated)	-1	5	5	-2	-6	0
C#CCN1CC(N(C)CCO)CS1(=O)=O (configuration not stated)	x	0	x	x	x	x
COCCNC(=S)N1C[C@H]2CON(C)[C@H]2C[C@H]1c1ccccc1Br	x	2	x	x	x	x
CC(=O)Nc1ccc(S(=O)(=O)NNC(=O)COc2cccc(C)c2)cc1	30	-2	72	-8	49	0
Cc1cccc(NC(=O)Cn2nnc(-c3ccccc3F)n2)c1C	x	4	x	x	x	x
O=C(Nc1ncc([N+](=O)[O-])s1)c1cccc([N+](=O)[O-])c1	-4	3	98*	-1	44	0
COc1ccc(NC(=S)N2CCN(S(=O)(=O)c3ccc(F)cc3)CC2)cc1	-6	1	-22	-3	66*	0
COC(=O)C1=C(C)N(Cc2ccccc2C(F)(F)F)C(=NCc2cccc(C(F)(F)F)c2)NC1c1cccc(Cl)c1 (configuration not stated)	x	3	x	x	x	x
O=C(CN1CCCCC1)Nc1ccccc1	-5	0	x	-3	11	0
OC(c1ccccc1)(c1ccccc1)C1CCN(CCCOc2ccc(Br)cc2)CC1	x	1	x	x	x	x
CCN(CC)C(=O)CN(C)S(=O)(=O)c1cccc2nsnc12	-5	-1	1	-2	4	0
SMILES	A3G deaminase	rCAG binder	ALR inh	A3A deaminase	PHOSPHO1 inh	aDG glyco up
O=C(c1ccc(Br)o1)N1CCN=C1SCc1cccnc1	0	1	100*	0	1	0
COC(=O)CCC1NC(=O)C(Cc2c[nH]c3ccccc23)NC(=O)C2CC(=O)OC(C)C(NC(=O)C(C)NC(=O)C3CCCN3C(=O)C3CCCN3C(=O)C(C)NC(C)=O)C(=O)NC(CC(C)C)C(=O)NC(CCCCNC(=O)CCC(C(=O)NC(Cc3ccc(O)cc3)C(=O)O)NC1=O)C(=O)NC(Cc1c[nH]c3ccccc13)C(=O)N1CCCC1C(=O)NC(CO)C(=O)N2 (configuration not stated)	x	27	x	x	x	x
CCOC(=O)C1(C)C(=O)CC2c3nc4ccccc4cc3CN2C1=O (configuration not stated)	x	15	x	x	x	0
CN(Cc1ccccc1)CC(O)CN(C)Cc1ccccc1	x	-2	x	x	x	0
Cc1ccc(CN2CCCCC(NC(=O)c3ccc(F)c(F)c3)C2=O)cc1 (configuration not stated)	x	4	x	x	x	x
CCOC(=O)c1nn(-c2ccc3c(c2)OCO3)cc1O	-3	7	94*	-1	x	0
Cc1ccc(S(=O)(=O)CC(=O)Nc2nc(-c3ccccc3)cs2)cc1	-8	7	-3	-4	2	0
Nc1ccc(S(N)(=O)=O)cc1N	-2	16	84*	4	25	0
Cc1cccc(N2C(=O)CSC2c2cccnc2)c1 (configuration not stated)	-7	2	99*	-1	4	0
CCOc1ccccc1N1CCN(C(=O)CC(C)(C)C)CC1	3	-4	11	4	73*	0
Cc1cc(SCNC(=O)c2ccccc2)nc(C(C)C)n1	-9	-2	98*	1	-3	0
CCOC(=O)CC[C@@]1(C(=O)OCC)C[C@@H](CC(=O)N2CCOCC2)C(=O)N2CCCC=C21	x	0	x	x	x	x
O=C(Cn1c(-c2cncs2)nc2ccccc21)N1CCCCC1	x	0	x	x	x	x
COC(=O)c1ccsc1NS(=O)(=O)c1ccccc1	-6	29	80*	-3	19	0
COC(=O)[C@]12C[C@H](CC(=O)NCc3cccs3)C(=O)N(Cc3ccccc3)C1=C[C@H](C(C)(C)C)O[C@@H]2C	x	1	x	x	x	x
O=C(NNC(=S)NC(=O)c1ccc(Br)cc1)c1cccc([N+](=O)[O-])c1	-8	10	99*	-3	-16	0
CCOc1ccc(NCc2cccn2-c2nnc(N3CCC(C(=O)NCCCN4C(C)CCCC4C)CC3)s2)cc1 (configuration not stated)	-6	0	99*	-6	38	2
C/C(=N\Nc1ccc(Cl)c(C(=O)O)c1)c1cc2ccccc2o1	-3	22	99*	6	28	0
COc1ccc(S(=O)(=O)NCC2CCCN(Cc3cccc(C(C)=O)c3)C2)cc1 (configuration not stated)	-3	-2	76*	-2	7	2
CC(C)(O)C#Cc1ccc([C@@H]2C[C@H]3CN(c4ccccc4)C(=O)[C@]34CCCN24)s1	-3	2	92*	-2	-17	0
CCOC(=O)CSc1nnc(N)s1	-7	-1	4	4	90*	0
CC(Oc1ccc([N+](=O)[O-])cc1)C(=O)NCCCN1CCOCC1 (configuration not stated)	3	1	1	0	66*	0
CSCC[C@H](NC(=O)N1CCn2c1nc1ccccc12)C(=O)NCc1ccccc1	-6	1	-16	-5	18	0
CCn1c(CSCc2ccc(F)cc2)nnc1SCC(=O)NCc1ccccc1	-3	-7	-5	1	64*	0
COc1ccc(S(=O)(=O)N2CCN(c3ccccc3)CC2)cc1	-7	-8	14	-2	60*	0
CC(=O)N1CCN(C2=NC(=O)N(c3ccc(Br)cc3)C(=O)C2)CC1	x	5	x	x	x	x
